Test results published in PubChem BioAssay AID1159580 (chemical genetic matrix, 2015).
“And” between values parts separate entries of the source, which are not always exact repeats. Identical values can stand only once. Hit rate of the full screen: of about 5,500 compounds, about 2,000 (36%) were called active. About 18% were inconclusive and are not listed. Cut-off read from the data, not from the text of the source: active = normalized growth mostly below about 0.91 (no sharp cut-off); inconclusive = no clear call, values can overlap the other calls; inactive = mostly above about 0.92. The list shows a part of the results.

Assay: chemical genetic growth profiling, strain panel (AID 1159580);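 note: tested at 20 µM; growth read once vehicle control cultures reached saturation at 30 °C; 1 = growth at the plate median or of vehicle wells; lower values mean less growth of the strain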
Settings: S. cerevisiae deletion strains, growth OD

Measured: normalized growth

c1ccc([C@H]2CN3CCSC3=N2)cc1
inactive: locus YAL013W, strain DEP1, stronger effect = lower value 1.01 | locus YAL021C, strain ccr4, stronger effect = lower value 1.01 | locus YAL026C, strain drs2, stronger effect = lower value 1.01 | locus YAL030W, strain snc1, stronger effect = lower value 1.01 | locus YBL061C, strain skt5, stronger effect = lower value 1.01 | locus YBR009C, strain hhf1, stronger effect = lower value 1.01 | locus YBR021W, strain FUR4, stronger effect = lower value 0.956 | locus YBR023C, strain chs3, stronger effect = lower value 1.01 | locus YBR171W, strain sec66, stronger effect = lower value 1.02 | locus YBR229C, strain ROT2, stronger effect = lower value 1.01 | locus YBR231C, strain swc5, stronger effect = lower value 1 | locus YBR279W, strain paf1, stronger effect = lower value 1.02 | locus YCL011C, strain gbp2, stronger effect = lower value 1.01 | locus YCL016C, strain dcc1, stronger effect = lower value 1.01 | locus YCL029C, strain bik1, stronger effect = lower value 1.01 | locus YCL061C, strain MRC1, stronger effect = lower value 0.996 | locus YCL069W, strain vba3, stronger effect = lower value 1 | locus YCR088W, strain abp1, stronger effect = lower value 1 | locus YDL005C, strain med2, stronger effect = lower value 0.976 | locus YDL035C, strain GPR1, stronger effect = lower value 1.01 | locus YDL040C, strain nat1, stronger effect = lower value 1.01 | locus YDL074C, strain BRE1, stronger effect = lower value 1 | locus YDL101C, strain DUN1, stronger effect = lower value 1 | locus YDL134C, strain PPH21, stronger effect = lower value 1.01 | locus YDL185W, strain tfp1, stronger effect = lower value 1.02 | locus YDL192W, strain arf1, stronger effect = lower value 1 | locus YDR001C, strain nth1, stronger effect = lower value 0.995 | locus YDR069C, strain doa4, stronger effect = lower value 0.996 | locus YDR101C, strain arx1, stronger effect = lower value 1 | locus YDR137W, strain rgp1, stronger effect = lower value 1.04 | locus YDR150W, strain NUM1, stronger effect = lower value 1.01 | locus YDR159W, strain sac3, stronger effect = lower value 0.944 | locus YDR162C, strain NBP2, stronger effect = lower value 0.999 | locus YDR195W, strain ref2 1 | locus YDR297W, strain sur2, stronger effect = lower value 1.01 | locus YDR318W, strain mcm21, stronger effect = lower value 0.993 | locus YDR334W, strain swr1, stronger effect = lower value 0.984 | locus YDR335W, strain msn5, stronger effect = lower value 0.987 | locus YDR388W, stronger effect = lower value 1.01 | locus YDR392W, strain spt3, stronger effect = lower value 1.01 | locus YDR502C, strain sam2, stronger effect = lower value 0.993 | locus YEL003W, strain gim4, stronger effect = lower value 1.01 | locus YEL037C, strain rad23, stronger effect = lower value 1 | locus YEL061C, strain CIN8 (second series), stronger effect = lower value 0.996 | locus YEL061C, strain CIN8, stronger effect = lower value 1 | locus YER015W, strain faa2, stronger effect = lower value 1.01 | locus YER016W, strain bim1, stronger effect = lower value 1.01 | locus YER110C, stronger effect = lower value 1.02 | locus YER111C, strain swi4, stronger effect = lower value 1.01 | locus YER155C, strain BEM2 (second series), stronger effect = lower value 1.01 | locus YER155C, strain BEM2, stronger effect = lower value 0.999 | locus YER167W, strain BCK2, stronger effect = lower value 1.01 | locus YFR010W, strain ubp6, stronger effect = lower value 0.981 | locus YGL078C, strain dbp3, stronger effect = lower value 1 | locus YGL086W, strain mad1, stronger effect = lower value 1.01 | locus YGL167C, strain pmr1, stronger effect = lower value 1 | locus YGL173C, strain kem1, stronger effect = lower value 1.01 | locus YGL227W, strain vid30, stronger effect = lower value 1.02 | locus YGL240W, strain doc1, stronger effect = lower value 1 | locus YGL248W, strain PDE1, stronger effect = lower value 1 | locus YGL253W, strain hxk2, stronger effect = lower value 1.01 | locus YGR078C, strain PAC10, stronger effect = lower value 1 | locus YGR135W, strain pre9, stronger effect = lower value 0.988 | locus YGR229C, strain SMI1, stronger effect = lower value 0.994 | locus YGR252W, strain gcn5, stronger effect = lower value 1.02 | locus YHR013C, strain ard1, stronger effect = lower value 1.02 | locus YHR027C, strain rpn1, stronger effect = lower value 1.01 | locus YHR030C, strain SLT2, stronger effect = lower value 1.01 | locus YHR079C, strain IRE1 (second series), stronger effect = lower value 1 | locus YHR079C, strain IRE1, stronger effect = lower value 1.03 | locus YHR094C, strain hxt1, stronger effect = lower value 1 | locus YHR129C, strain ARP1, stronger effect = lower value 1.03 | locus YHR142W, strain chs7, stronger effect = lower value 1.05 | locus YHR200W, strain rpn10, stronger effect = lower value 1 | locus YIL066C, strain RNR3, stronger effect = lower value 1.02 | locus YIL073C, strain SPO22, stronger effect = lower value 1.05 | locus YIL125W, strain kgd1, stronger effect = lower value 1.01 | locus YIR030C, strain dcg1, stronger effect = lower value 1.01 | locus YJL092W, strain hpr5, stronger effect = lower value 1 | locus YJL095W, strain BCK1 (second series), stronger effect = lower value 1.01 | locus YJL095W, strain BCK1, stronger effect = lower value 1.01 and 1.05 | locus YJL115W, strain asf1, stronger effect = lower value 0.997 | locus YJL129C, strain trk1, stronger effect = lower value 1.02 | locus YJL134W, strain LCB3, stronger effect = lower value 1.01 | locus YJL154C, strain vps35, stronger effect = lower value 1.01 | locus YJL164C, strain tpk1, stronger effect = lower value 0.983 | locus YJL166W, strain qcr8, stronger effect = lower value 1.01 | locus YJL168C, strain set2, stronger effect = lower value 1.01 | locus YJL187C, strain SWE1 (second series), stronger effect = lower value 1.01 | locus YJL187C, strain SWE1, stronger effect = lower value 1 | locus YJR043C, strain POL32, stronger effect = lower value 1.02 | locus YJR066W, strain TOR1, stronger effect = lower value 0.976
